Assay results published in PubChem BioAssay (NCI).
This is part of a sample that, as a whole, favours compounds with a hit. Of some 79,000 tested, about 15% had one in any assay. Values without a mark were called inactive. The source made the active and inactive calls. Rule as the data show it: active = growth inhibition above about 70%; inactive = the rest.

Key:
[1] = NCI Yeast Anticancer Drug Screen. Data for the rad50 strain (AID 155);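 also: 0% = growth of vehicle-only cultures of the same strain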; conditions: S. cerevisiae rad50 strain growth inhibition, stronger effect = higher value
Summary of the method: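 Genetically altered yeast (DNA repair pathway); compound treatment; growth inhibition vs vehicle ctrl.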

[2] = NCI Yeast Anticancer Drug Screen. Data for the mec2-1 strain (AID 157); conditions: S. cerevisiae mec2-1 strain, stronger effect = higher value
Summary of the method: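 Growth inhibition is read against vehicle-treated controls after compound exposure of the mec2-1 yeast strain, which is defective in DNA damage repair or cell cycle control.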

[3] = NCI Yeast Anticancer Drug Screen. Data for the sgs1 mgt1 strain (AID 161);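 also: 0% = growth of cultures given vehicle only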; conditions: S. cerevisiae sgs1 mgt1 strain, stronger effect = higher value
Summary of the method: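 Yeast cells carrying a defined DNA-repair defect were exposed to test compounds. Growth inhibition was measured relative to vehicle-treated controls.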

[4] = NCI Yeast Anticancer Drug Screen. Data for the cln2 rad14 strain (AID 165);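 also: 0% = growth equal to vehicle treated cultures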; conditions: S. cerevisiae cln2 rad14 strain, stronger effect = higher value
Summary of the method: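 Growth inhibition, relative to vehicle-treated controls, is the read-out. The test organism is a yeast strain with defined genetic alterations, cln2 rad14.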

[5] = NCI Yeast Anticancer Drug Screen. Data for the bub3 strain (AID 167); conditions: S. cerevisiae bub3 mutant strain, stronger effect = higher value
Summary of the method: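 Yeast carrying a defined mutation is treated with each compound, and growth is compared with that of vehicle-exposed cells to give inhibition.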

[6] = NCI Yeast Anticancer Drug Screen. Data for the mlh1 rad18 strain (AID 175); conditions: S. cerevisiae mlh1 rad18 strain growth inhibition, stronger effect = higher value
Summary of the method: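 Cells of a genetically altered yeast strain, deficient in DNA damage repair, were treated with compound. Their growth was then compared with that of vehicle-treated cultures to give inhibition.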

[7] = at 5.0 µM (retest, dose inferred, filed as 0.5)
[8] = at 50.0 µM (retest, dose inferred, filed as 5.0)

In the case of `Cc1[cH-]c(=O)n(-c2ccccc2)n1.[Au+].[Au].c1ccc([PH+](c2ccccc2)c2ccccc2)cc1.c1ccc([PH+](c2ccccc2)c2ccccc2)cc1`, the growth inhibition [1, 7] is reported as 27%, the growth inhibition [1, 8] is reported as 65% and the growth inhibition ([1]; at 50.0 µM) is reported as 88.8% (active). The growth inhibition [2, 7] was 32%, the growth inhibition [2, 8] was 96% (active) and the growth inhibition ([2]; at 50.0 µM) was 90.3% (active). The growth inhibition [3, 7] was 33%, the growth inhibition [3, 8] was 93% (active) and the growth inhibition ([3]; at 50.0 µM) was 91.5% (active). The growth inhibition [4, 7] was 18%, the growth inhibition [4, 8] was 65% and the growth inhibition ([4]; at 50.0 µM) was 88.7% (active). For the same compound, the growth inhibition [5, 7] was 19%, the growth inhibition [5, 8] was 87% (active) and the growth inhibition ([5]; at 50.0 µM) was 89.4% (active). For the same compound, the growth inhibition [6, 7] was 35%, the growth inhibition [6, 8] was 79% (active) and the growth inhibition ([6]; at 50.0 µM) was 83% (active).

For `COc1ccc(P2(=S)Oc3ccc(C(c4ccccc4)(c4ccccc4)c4ccccc4)cc3O2)cc1` (configuration not stated), the growth inhibition [1, 7] was 36%, the growth inhibition [1, 8] was 96% (active) and the growth inhibition ([1]; at 50.0 µM) was 38.6%. The growth inhibition [2, 7] was 11%, the growth inhibition [2, 8] was 98% (active) and the growth inhibition ([2]; at 50.0 µM) was 64.3%. For the same compound, the growth inhibition [3, 7] was 34%, the growth inhibition [3, 8] was 96% (active) and the growth inhibition ([3]; at 50.0 µM) was 54.7%. The growth inhibition [4, 7] was 24%, the growth inhibition [4, 8] was 98% (active) and the growth inhibition ([4]; at 50.0 µM) was 63.2%. For the same compound, the growth inhibition [5, 7] was 7%, the growth inhibition [5, 8] was 98% (active) and the growth inhibition ([5]; at 50.0 µM) was 48.9%. The growth inhibition [6, 7] was 34%, the growth inhibition [6, 8] was 98% (active) and the growth inhibition ([6]; at 50.0 µM) was 58.1%.

With `CC(=O)C(CN(CC(C)C)CC(C)C)C(c1ccccc1)c1c(O)c2ccccc2oc1=O` (configuration not stated) the growth inhibition [1, 7] was 0%, the growth inhibition [1, 8] was 0% and the growth inhibition ([1]; at 50.0 µM) was 80.1% (active). The growth inhibition [2, 7] was -12%, the growth inhibition [2, 8] was -12% and the growth inhibition ([2]; at 50.0 µM) was 73.7% (active). The growth inhibition [3, 7] was -2%, the growth inhibition [3, 8] was -2% and the growth inhibition ([3]; at 50.0 µM) was 85% (active). The growth inhibition [4, 7] was -10%, the growth inhibition [4, 8] was -10% and the growth inhibition ([4]; at 50.0 µM) was 83.2% (active). For the same compound, the growth inhibition [5, 7] was -1%, the growth inhibition [5, 8] was -1% and the growth inhibition ([5]; at 50.0 µM) was 78.8% (active). The growth inhibition [6, 7] was 7%, the growth inhibition [6, 8] was 7% and the growth inhibition ([6]; at 50.0 µM) was 81.9% (active).

In the case of `Cc1c2ccncc2c(CN(CCCl)CCCl)c2c3ccccc3n(C)c12`, the growth inhibition [1, 7] is reported as 10%, the growth inhibition [1, 8] is reported as 98% (active) and the growth inhibition ([1]; at 50.0 µM) is reported as 90.3% (active). The growth inhibition [2, 7] was 17%, the growth inhibition [2, 8] was 99% (active) and the growth inhibition ([2]; at 50.0 µM) was 88.5% (active). The growth inhibition [3, 7] was -25%, the growth inhibition [3, 8] was 86% (active) and the growth inhibition ([3]; at 50.0 µM) was 85.2% (active). The growth inhibition [4, 7] was 6%, the growth inhibition [4, 8] was 96% (active) and the growth inhibition ([4]; at 50.0 µM) was 88.2% (active). For the same compound, the growth inhibition [5, 7] was -10%, the growth inhibition [5, 8] was 80% (active) and the growth inhibition ([5]; at 50.0 µM) was 82.1% (active). The growth inhibition [6, 7] was 24%, the growth inhibition [6, 8] was 99% (active) and the growth inhibition ([6]; at 50.0 µM) was 91.8% (active).

Compound `Cc1nnc2n1-c1ccc(Cl)cc1C(c1ccccc1)=[N+]([O-])C2` has a growth inhibition [1, 7] of 4%, a growth inhibition [1, 8] of 0% and a growth inhibition ([1]; at 50.0 µM) of -16.8%. The growth inhibition [2, 7] was -3%, the growth inhibition [2, 8] was -9% and the growth inhibition ([2]; at 50.0 µM) was -0.7%. The growth inhibition [3, 7] was 1%, the growth inhibition [3, 8] was 3% and the growth inhibition ([3]; at 50.0 µM) was 3.05%. The growth inhibition [4, 7] was 1%, the growth inhibition [4, 8] was 12% and the growth inhibition ([4]; at 50.0 µM) was 64.7%. It also gave a growth inhibition [5, 7] of -1%, a growth inhibition [5, 8] of -1% and a growth inhibition ([5]; at 50.0 µM) of 7.45%. The growth inhibition [6, 7] was -3%, the growth inhibition [6, 8] was -4% and the growth inhibition ([6]; at 50.0 µM) was -6.2%.

With `CC(C)CCC1(CCSC(=O)S)C(=O)NC(=O)NC1=O` the growth inhibition [1, 7] was -4%, the growth inhibition [1, 8] was 77% (active) and the growth inhibition ([1]; at 50.0 µM) was 85.3% (active). For the same compound, the growth inhibition [2, 7] was 0%, the growth inhibition [2, 8] was 62% and the growth inhibition ([2]; at 50.0 µM) was 8.3%. It also gave a growth inhibition [3, 7] of 4%, a growth inhibition [3, 8] of 67% and a growth inhibition ([3]; at 50.0 µM) of 25.8%. It also gave a growth inhibition [4, 7] of -4%, a growth inhibition [4, 8] of 21% and a growth inhibition ([4]; at 50.0 µM) of -37.2%. For the same compound, the growth inhibition [5, 7] was -4%, the growth inhibition [5, 8] was 65% and the growth inhibition ([5]; at 50.0 µM) was 19.8%. The growth inhibition [6, 7] was -8%, the growth inhibition [6, 8] was 70% (active) and the growth inhibition ([6]; at 50.0 µM) was 30.8%.

In the case of `C1CCC(NCC2CCCO2)CC1` (configuration not stated), the growth inhibition [1, 7] is reported as -12%, the growth inhibition [1, 8] is reported as 1% and the growth inhibition ([1]; at 50.0 µM) is reported as 77.5% (active). For the same compound, the growth inhibition [2, 7] was -10%, the growth inhibition [2, 8] was -21% and the growth inhibition ([2]; at 50.0 µM) was 71% (active). The growth inhibition [3, 7] was -1%, the growth inhibition [3, 8] was -9% and the growth inhibition ([3]; at 50.0 µM) was 79.5% (active). The growth inhibition [4, 7] was 25%, the growth inhibition [4, 8] was 30% and the growth inhibition ([4]; at 50.0 µM) was 76.3% (active). The growth inhibition [5, 7] was -2%, the growth inhibition [5, 8] was 17% and the growth inhibition ([5]; at 50.0 µM) was 77.8% (active). The growth inhibition [6, 7] was -4%, the growth inhibition [6, 8] was -31% and the growth inhibition ([6]; at 50.0 µM) was 58.3%.

For `NC(=O)c1cc([N+](=O)[O-])c(Cl)c([N+](=O)[O-])c1Cl`, the growth inhibition [1, 7] was 34%, the growth inhibition [1, 8] was 65% and the growth inhibition ([1]; at 50.0 µM) was 88.9% (active). For the same compound, the growth inhibition [2, 7] was 41%, the growth inhibition [2, 8] was 78% (active) and the growth inhibition ([2]; at 50.0 µM) was 86.7% (active). For the same compound, the growth inhibition [3, 7] was 83% (active), the growth inhibition [3, 8] was 98% (active) and the growth inhibition ([3]; at 50.0 µM) was 91.5% (active). The growth inhibition [4, 7] was 91% (active), the growth inhibition [4, 8] was 100% (active) and the growth inhibition ([4]; at 50.0 µM) was 90.3% (active). The growth inhibition [5, 7] was 66%, the growth inhibition [5, 8] was 97% (active) and the growth inhibition ([5]; at 50.0 µM) was 88.2% (active). The growth inhibition [6, 7] was 39%, the growth inhibition [6, 8] was 61% and the growth inhibition ([6]; at 50.0 µM) was 88.3% (active).

In the case of `CC12CCC3C(CCC4Cc5nc6nnnn6cc5CC43C)C1CCC2O` (configuration not stated), the growth inhibition [1, 7] is reported as 4%, the growth inhibition [1, 8] is reported as 79% (active) and the growth inhibition ([1]; at 50.0 µM) is reported as 55%. The growth inhibition [2, 7] was 20%, the growth inhibition [2, 8] was 71% (active) and the growth inhibition ([2]; at 50.0 µM) was 40.9%. For the same compound, the growth inhibition [3, 7] was 14%, the growth inhibition [3, 8] was 85% (active) and the growth inhibition ([3]; at 50.0 µM) was 51%. It also gave a growth inhibition [4, 7] of 4%, a growth inhibition [4, 8] of 44% and a growth inhibition ([4]; at 50.0 µM) of 29.6%. The growth inhibition [5, 7] was 2%, the growth inhibition [5, 8] was 38% and the growth inhibition ([5]; at 50.0 µM) was 53.8%. For the same compound, the growth inhibition [6, 7] was 11%, the growth inhibition [6, 8] was 82% (active) and the growth inhibition ([6]; at 50.0 µM) was 47%.
